Compounds without any hit were thinned out: in the full panel of roughly 83,000, 20% have a hit.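 Growth was measured after 48 h exposure to one concentration of compound in 96-well plates. Values under 10 count as active.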 Values without a mark were called inactive. Activity calls are given as the source filed them.
Each compound was assayed on NCI-H322M lung (assay: NCI-60 one-dose screen, 48 h (100 = growth as untreated, 0 = no growth, -100 = all killed)). Conditions: 10 µM unless noted.
Procedure: Growth inhibition of the NCI-H322M human Non-Small Cell Lung tumor cell line is measured as a screen for anti-cancer activity. Cells are grown in 96 well plates and exposed to the test compound for 48 hours. Compounds are tested at a single concentration, which is 10^-5 M for most compounds. The reported endpoint is percent growth (GI% or GIPRCNT), where numbers from 0 - 100% represent growth inhibition, and numbers from -100% - 0 represent cell death. For example, a value of 40 represents 60% growth inhibition. A value of 0 means no net growth occurred over the course of the experiment. A value of -40 indicates 40% of cells at the beginning of the experiment died by the end of the experiment. A value of -100 means all cells are dead at the end of the experiment.
NCI-60 Human Tumor Cell Lines Screen was performed using the standard one-dose NCI protocol, which is described in more detail at https://dtp.cancer.gov/discovery_development/nci-60/default.htm.
Compounds with GIPRCNT values below 10 were considered active. Activity score was based on GIPRCNT using the following formula: […]
Score is 0 for GIPRCNT values of 100 or above, 50 for GIPRCNT values of 0, and 100 for GIPRCNT values of -100.

Row | SMILES | growth
1 | O=C(CSc1nnnn1-c1ccccc1)Nc1ccc(Oc2ccccc2)cc1 | 114%
2 | CN(C)CCC(CCN(C)C)(C(=O)O)c1ccccc1 | 103%
3 | COc1ccc2c(c1)CC[C@@H]1[C@@H]2CC[C@]2(C)C3C(=CC(COC(C)=O)C4C(=O)N(c5ccc(Cl)cc5)C(=O)C43)C[C@@H]12 (stereo not given in full) | 107%
4 | CCOC(=O)C1=C(CCl)N(C)C(=O)NC1c1ccc2c(c1)OCO2 (stereo not given) | 85%
5 | C#Cc1cccc(Nc2ncnc3cc(NC(=O)CCl)ccc23)c1 | -16.4% (active)
6 | c1ccc(Cn2cc3c(c2-c2ccccc2)CCc2cnoc2-3)cc1 | 95.6%
7 | O=C(NNc1nc2cc(F)ccc2n2c(CN3CCOCC3)ccc12)c1ccccc1 | 25.1%
8 | Cc1ccc(Cc2cnc(NC(=O)/C=C/c3ccc(C)o3)s2)cc1 | 48.1%
9 | Cc1ccccc1N1CCN(C(=S)c2ccccc2)CC1 | 102%
10 | COc1ccc2c(O)c(/C=C3\N=Nc4ncccc43)oc2c1C[C@@H]1CCNC[C@H]1F | 3.89% (active)
11 | O=C(Nc1cccnc1Nc1ccc(Cl)cc1)c1cn(Cc2cccc(Oc3ccccc3)c2)nn1 | 68.7%
12 | O=C(Cc1ccc(/C=C/C(=O)c2ncc[nH]2)cc1)Nc1cc(F)c(F)c(F)c1 | 72.8%
13 | C=C(C)[C@@H]1CC[C@]2(C(=O)Nc3ccccn3)CC[C@]3(C)[C@H](CC[C@@H]4[C@@]5(C)CCCNC(C)(C)[C@@H]5CC[C@]43C)[C@@H]12 | 65.5%
14 | O=C(/C=C/c1ccco1)Nc1ncc(Cc2cc(Cl)ccc2Cl)s1 | 43.7%
15 | CN(C)CCCn1c2c(c3cnccc3c1=O)C(=O)c1ccccc1-2 | -7.53% (active)
16 | Cc1cccc(NC(=O)N/C(N)=N/c2nc3ccccc3s2)c1 | 47.7%
17 | Oc1c(I)cc(I)cc1CN(Cc1ccccn1)Cc1ccccn1 | 18.4%
18 | C=C1C(=O)O[C@H]2[C@H]1CC/C(COC(=O)/C=C\C(=O)NCc1ccc(Cn3c(=O)sn(CCCCl)c3=O)cc1)=C\CC[C@@]1(C)O[C@@H]21 | 107%
19 | COC(=O)c1ccc2c(c1)c1c(C)c3cnccc3c(C)c1n2C | -14% (active)
20 | Nc1[nH]nc2nc(-c3ccccc3)n3c4ccccc4nc3c12 | 93%

Row | SMILES | growth
21 | O=C(CN1C(=O)S/C(=C\C(Cl)=C\c2ccccc2)C1=O)NC1CCS(=O)(=O)C1 (stereo not given) | 95.7%
22 | COc1ccc(-c2cc(-c3cn(-c4cccc(Cl)c4)nc3-c3ccc(OC)cc3)on2)cc1 | 86.9%
23 | CCOC(=O)CC1CSC(N/N=C/c2ccc(F)c(Br)c2)=N1 (stereo not given) | 109%
24 | COc1cc(-c2nccc3[nH]c(-c4cccc5[nH]ccc45)nc23)cc(OC)c1OC | 64%
25 | CSc1nc(-c2ccco2)c(C#N)c(=O)n1C | 89.6%
26 | CCN(CC)C(=O)C1=C(C)NC(=O)NC1c1ccc2c(c1)OCO2 (stereo not given) | 109%
27 | O=C1CCCCN1c1ccc(C2=NCCCN2)cc1 | 92.3%
28 | COc1ccc2c(c1)oc1c(C)c3c(c(C)c12)C(=O)N(CCOS(C)(=O)=O)C3=O | 96.7%
29 | CCOc1ccc(/C=C/C(=O)c2cccc(OCCCOc3cccc(C(=O)/C=C/c4ccc(OCC)cc4)c3)c2)cc1 | 84.5%
30 | CCn1cc(Cc2cc(C(=O)Nc3cc4cc(OC)c(OC)cc4c(C)n3)ccc2Cl)cn1 | 102%
31 | CCCN(CCSSCCNc1nc(N(C)O)nc(N(C)O)n1)c1nc(N(C)O)nc(N(C)O)n1 | 44.5%
32 | Cc1nn(-c2ccc([N+](=O)[O-])cc2)c2ncnc(N/N=C/c3ccccc3O)c12 | 13.4%
33 | COc1ccc(C=Nc2c(C(=O)Nc3cccc(Cl)c3C)sc3nc(C)c(C(=O)/C=C/c4ccc(OC)cc4)cc23)cc1 | 43.1%
34 | O=C1/C(=C/c2ccccn2)SC(=S)N1N1CCOCC1 | 97.5%
35 | Nc1ncnc2c1N=C(c1ccc(F)cc1)CC(c1cccc(Nc3ccnc4cc(Cl)ccc34)c1)N2 (stereo not given) | 89.6%
36 | C[C@@H]1NC(=O)[C@H](Cc2ccccc2)N(Cc2cccnc2)C1=O | 109%
37 | COc1cc(/C=C2\C(=O)N(CCCOc3cc(O)c4c(=O)cc(-c5ccccc5)oc4c3)c3ccccc32)cc(OC)c1O | 89.9%
38 | CCN(CCNc1ccc(C)c2sc3cc(Cl)ccc3c(=O)c12)CC(C)(C)O | 74%
39 | CSc1nc2ccc(C)cc2cc1/C=C1/C=C(c2ccccc2)NC1=O | 65.8%
40 | C#COc1cccc(Nc2ncnc3cc(NC(=O)[C@H](C)Cl)ccc23)c1 | 30% [6.25 µM]
